CYP2C9 act: human CYP2C9 activators, primary screen, biochemical, luminescence; activation factor at 5 µM; actives 1.4% (n = 96,000); recombinant CYP2C9, luciferin-H conversion; active compounds read high; factor 1 = untreated enzyme, 0 = blocked; Cytochrome P450 2C9 (Homo sapiens), P11712;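 active means activation factor of 2 or more for CYP2C9 at a 5 µM dose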
CYP2C19 inhib: blockers of cytochrome P450 2C19 activity – biochemical, luminescence, ADME assay, primary screen; P33261; CYP2C19 Supersomes, luciferin-H EGE luminescence, 30 min; inhibition, % at 5 µM; actives 21% (n = 96,000);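 active means CYP2C19 inhibition above a set limit at 5 µM in the primary screen, cut at about 50% in these data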
Pyk2 oligo antag: antagonists of Pyk2 self-association, primary screen, Q293 cells, FERM NanoBiT luminescence, HTS | Protein-tyrosine kinase 2-beta (Homo sapiens), Q14289 | active compounds read low | z-score (the deposit names both 25 µM and 10 µM) | actives 0.83% (n = 99,000);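 active means Z-score of -3 or lower, scaled per plate to the spread of control and sample wells; inactive means z-score above -3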;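 further: negative z-score means lost luminescence so less FERM oligomerization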
Target sequence (Q14289 whole entry, looked up): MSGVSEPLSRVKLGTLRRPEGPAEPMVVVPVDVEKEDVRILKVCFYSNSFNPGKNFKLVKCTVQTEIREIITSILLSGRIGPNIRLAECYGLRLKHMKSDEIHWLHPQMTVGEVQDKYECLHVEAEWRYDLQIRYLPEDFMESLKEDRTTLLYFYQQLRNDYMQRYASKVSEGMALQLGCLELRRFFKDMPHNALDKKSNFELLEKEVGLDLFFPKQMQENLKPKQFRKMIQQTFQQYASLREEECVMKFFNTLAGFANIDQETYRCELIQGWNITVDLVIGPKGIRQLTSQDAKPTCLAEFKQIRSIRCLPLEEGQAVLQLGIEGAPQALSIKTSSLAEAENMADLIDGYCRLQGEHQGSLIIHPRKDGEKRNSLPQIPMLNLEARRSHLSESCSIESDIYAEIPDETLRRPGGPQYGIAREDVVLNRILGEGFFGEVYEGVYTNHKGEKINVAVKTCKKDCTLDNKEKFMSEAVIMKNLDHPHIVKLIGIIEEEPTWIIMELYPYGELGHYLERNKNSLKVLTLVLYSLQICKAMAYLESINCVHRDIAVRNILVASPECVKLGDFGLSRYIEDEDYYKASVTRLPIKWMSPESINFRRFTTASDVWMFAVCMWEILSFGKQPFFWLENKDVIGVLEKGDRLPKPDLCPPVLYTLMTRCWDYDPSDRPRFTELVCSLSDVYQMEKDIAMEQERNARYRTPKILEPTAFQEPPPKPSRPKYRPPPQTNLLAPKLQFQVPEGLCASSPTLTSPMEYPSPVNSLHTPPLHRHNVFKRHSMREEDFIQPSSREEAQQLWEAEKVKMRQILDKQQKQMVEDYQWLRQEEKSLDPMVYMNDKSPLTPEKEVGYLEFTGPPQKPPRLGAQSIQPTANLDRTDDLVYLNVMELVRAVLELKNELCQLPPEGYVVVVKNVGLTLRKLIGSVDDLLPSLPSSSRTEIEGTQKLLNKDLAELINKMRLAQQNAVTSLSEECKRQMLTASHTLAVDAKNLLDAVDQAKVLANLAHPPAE
CYP2C9 inh: blockers of cytochrome P450 2C9 activity – biochemical, luminescence, ADME assay, primary screen; inhibition, % at 5 µM; P11712; actives 20% (n = 96,000); AID 777, 2007; CYP2C9 Supersomes, luciferin-H conversion;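 active means blocking of liver enzyme CYP2C9 beyond about 50% at 5 µM, limit read from the data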
CYP2C19 activ: human CYP2C19 activators, primary screen, biochemical, luminescence. recombinant CYP2C19, luciferin-H EGE luminescence; active compounds read high; 0 = fully inhibited enzyme, 1 = untreated enzyme. activation factor at 5 µM. 96,000 tested, under 10 active;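 active means activation factor of at least 2 at 5 µM in the primary screen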
Large screens that a line does not name were inactive. Hits are enriched below; roughly 28% of the tested compounds scored in any of these assays.

Cc1nonc1NC(=O)CSc1nnc(-c2ccoc2C)n1C	none
O=C(Nc1nccs1)c1cc(S(=O)(=O)N2CCOCC2)ccc1Cl	none
O=C(c1ccc(CS(=O)(=O)c2c(Cl)cccc2Cl)o1)N1CCCC1	none (no result: Pyk2 oligo antag)
CCCc1nc2sc3c(SCC(=O)NCc4ccco4)ncnc3c2c2c1CCC2	none
Cc1ccc(Cl)cc1N1CCN(C(CC(C)C)c2nnnn2CC2CCCO2)CC1 (stereo not drawn)	none
CCc1ccc(C2CC(=O)N3CN(c4ccccc4)CSC3=C2C#N)cc1 (stereo not drawn)	CYP2C9 inh 52.7 (no result: Pyk2 oligo antag)
O=C(Nc1ccccc1OC(F)F)c1ccccc1	none
CCn1nc(C(=O)OCC(=O)c2cc(C)n(Cc3cccs3)c2C)c2ccccc2c1=O	CYP2C19 inhib 80
O=C(CCCCCNS(=O)(=O)c1ccc(Br)cc1)NCCN1CCOCC1	none
O=C(NCCCn1ccnc1)c1cccc(S(=O)(=O)Nc2ccccc2F)c1	CYP2C19 inhib 61.2, CYP2C9 inh 100.4
COc1cc(S(=O)(=O)NCC2CCCO2)c(OC)cc1Cl (stereo not drawn)	CYP2C19 inhib 66
Cc1nc(Cc2nnc(SCc3nc(N)nc(Nc4ccccc4C)n3)o2)cs1	CYP2C9 inh 51.3
COc1ccc(S(=O)(=O)NCc2ccc(C)cc2)cc1	CYP2C19 inhib 99
CCOc1ccc(S(=O)(=O)N2CCN(C(=O)c3cccn3C)CC2)cc1	CYP2C19 inhib 64
COc1ccc2c(CC#N)c[nH]c2c1	none
COc1ccc(S(=O)(=O)Cc2ccc(C(=O)N3CCN(C4CCCCC4)CC3)o2)cc1	CYP2C9 inh 65.7 (no result: Pyk2 oligo antag)
Cc1ccc2nc(SCn3nnc4ccccc4c3=O)[nH]c2c1	none (no result: CYP2C9 act, CYP2C19 inhib, CYP2C9 inh, CYP2C19 activ)
CC(=O)Nc1nonc1-n1nnc(C(=O)NCc2ccccc2)c1C	CYP2C19 inhib 83.4, CYP2C9 inh 70.3
Cc1ccccc1CN1CCN(CC(=O)NCc2ccc3c(c2)OCO3)C1=O	CYP2C9 inh 76.0
Cn1cnnc1SC(C(=O)c1ccccc1)c1ccccc1 (stereo not drawn)	CYP2C19 inhib 81.1
CCOC(=O)C1=C(C)N(C)C(C)=C(C(=O)OCC)C1c1ccccn1	CYP2C19 inhib 50, CYP2C9 inh 86
CCn1nc(C(=O)OCC(=O)c2ccc3c(c2)OCCO3)c2ccccc2c1=O	none
CCOC(=O)c1c(-c2ccc(C)cc2)csc1NC(=O)CCSc1nnc2ccccn12	none (no result: CYP2C9 act, CYP2C19 inhib, CYP2C9 inh, CYP2C19 activ)
CC(=O)Nc1ccc(C(=O)CSc2nc3ccccc3n2CC(=O)N2CCCC2)cc1	none
O=C(NCc1cccnc1)c1cc(S(=O)(=O)N2CCCCC2)ccc1Cl	CYP2C19 inhib 80, CYP2C9 inh 94
Cc1ccc(N2CSC3=C(C#N)C(c4cccs4)CC(=O)N3C2)cc1 (stereo not drawn)	CYP2C9 inh 86.3 (no result: Pyk2 oligo antag)
CC(C)CNS(=O)(=O)c1ccc(CCC(=O)Nc2ccc3c(c2)OCCO3)cc1	CYP2C9 inh 58
Cc1noc(C)c1CN1C(=O)NC2(CCCCCCC2)C1=O	CYP2C19 inhib 60.9
O=C(NCc1cccc(C(F)(F)F)c1)C1CCN(c2ncccn2)CC1	CYP2C9 inh 67.3
COc1ccc2oc(=O)c(C(=O)N3CCc4ccccc43)cc2c1	CYP2C9 act 2.2
O=C(NCCO)NC(=S)c1ccccc1	none
CCOC(=O)CSc1nc(-c2ccccc2)cc(C(F)(F)F)n1	none (no result: CYP2C9 act, CYP2C19 inhib, CYP2C9 inh, CYP2C19 activ)
Cc1cc(C)nc(-n2nc(C)cc2NC(=O)CN2CCc3ccccc3C2)n1	CYP2C19 inhib 86, CYP2C9 inh 89
Cc1nn(-c2cc(N3CCCCCC3)ccc2[N+](=O)[O-])c(=O)c2ccccc12	Pyk2 oligo antag -4.14
O=C(Nc1ccc(Oc2ccccc2)cc1)c1cnc2n(c1=O)CCS2	none (no result: Pyk2 oligo antag)
N#Cc1c(N)nc2c(c1-c1cccc(O)c1)CCCCCC2	CYP2C9 inh 54
Cc1sc2ncnc(OCC(=O)c3ccc(S(=O)(=O)N4CCCC4)cc3)c2c1C	CYP2C19 inhib 73, CYP2C9 inh 69
Cc1cccc2sc(NC(=O)CN(C)S(=O)(=O)c3cccs3)nc12	CYP2C19 inhib 94, CYP2C9 inh 59
CC(C)(C)C(=O)Nc1nc(C2CCCN2S(=O)(=O)c2ccc(Cl)cc2)cs1 (stereo not drawn)	CYP2C19 inhib 100, CYP2C9 inh 100
